The text below walks through data of the supplement of paper PMC11732987, “Enantioselective OTUD7B fragment discovery through chemoproteomics screening and high-throughput optimisation” (Communications Chemistry, 2025).

Test in all cases: log2 ratio of Biotin-Ahx-Ub-VS probe labelling (fragment/DMSO); higher = less target engagement (more negative = stronger competition), active = hit call of the paper (q ≤ 0.05, log2 ratio ≤ -1)
Details in all cases: compound concentration: 200 uM; treatment time: 3 h

The target in one experiment is T1, USP19 (UniProt O94966).
T1 sequence (whole entry): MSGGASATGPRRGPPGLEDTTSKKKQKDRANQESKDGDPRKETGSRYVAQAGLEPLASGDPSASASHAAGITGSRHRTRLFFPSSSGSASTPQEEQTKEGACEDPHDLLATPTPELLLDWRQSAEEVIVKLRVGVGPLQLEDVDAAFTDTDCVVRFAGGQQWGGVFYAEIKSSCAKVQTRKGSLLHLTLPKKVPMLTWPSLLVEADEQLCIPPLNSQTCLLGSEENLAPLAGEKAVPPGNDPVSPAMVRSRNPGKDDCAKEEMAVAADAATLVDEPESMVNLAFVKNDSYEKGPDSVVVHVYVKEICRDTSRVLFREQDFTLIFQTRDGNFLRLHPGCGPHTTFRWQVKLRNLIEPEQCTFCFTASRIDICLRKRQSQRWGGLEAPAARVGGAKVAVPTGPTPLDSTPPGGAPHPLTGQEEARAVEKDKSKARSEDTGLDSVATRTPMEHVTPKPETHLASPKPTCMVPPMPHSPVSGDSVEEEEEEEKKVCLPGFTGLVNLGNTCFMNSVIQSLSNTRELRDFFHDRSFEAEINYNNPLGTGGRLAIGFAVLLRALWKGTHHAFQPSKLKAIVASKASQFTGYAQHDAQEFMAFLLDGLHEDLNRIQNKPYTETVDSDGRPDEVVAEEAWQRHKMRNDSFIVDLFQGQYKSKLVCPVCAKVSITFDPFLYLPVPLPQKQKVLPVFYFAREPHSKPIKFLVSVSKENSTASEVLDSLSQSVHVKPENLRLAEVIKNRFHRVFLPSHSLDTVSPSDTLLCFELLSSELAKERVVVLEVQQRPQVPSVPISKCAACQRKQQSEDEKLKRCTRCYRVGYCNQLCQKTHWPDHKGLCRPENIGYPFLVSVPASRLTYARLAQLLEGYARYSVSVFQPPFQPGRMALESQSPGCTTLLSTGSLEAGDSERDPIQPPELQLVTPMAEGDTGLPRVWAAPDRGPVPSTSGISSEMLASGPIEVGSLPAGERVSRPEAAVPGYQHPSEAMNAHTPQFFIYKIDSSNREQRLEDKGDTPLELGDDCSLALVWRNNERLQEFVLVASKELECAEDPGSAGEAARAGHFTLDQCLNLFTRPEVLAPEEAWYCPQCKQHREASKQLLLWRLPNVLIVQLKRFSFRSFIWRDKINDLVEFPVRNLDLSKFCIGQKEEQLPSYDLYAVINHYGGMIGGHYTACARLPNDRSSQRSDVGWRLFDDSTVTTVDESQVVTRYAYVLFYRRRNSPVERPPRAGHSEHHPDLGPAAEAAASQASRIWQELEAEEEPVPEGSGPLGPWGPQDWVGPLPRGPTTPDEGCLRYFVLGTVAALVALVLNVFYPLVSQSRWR
The procedure, abridged: (§1)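 Triplicate samples of HEK293T lysate, 495 µg each, received fragment at 200 µM or vehicle for 3 h, followed by Biotin-Ahx-Ub-VS (0.5 µM final) for 1 h. After NeutrAvidin enrichment of labelled DUBs and LysC/trypsin digestion, peptides were run by diaPASEF LC-MS/MS. The values are average log2 fragment/vehicle ratios from global-median-normalised Spectronaut label-free quantities, tested by unpaired t-test on proteins having ≥2 unique peptides.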

Another experiment concerns the target T2, USP22 (UniProt Q9UPT9).
T2 sequence (whole entry): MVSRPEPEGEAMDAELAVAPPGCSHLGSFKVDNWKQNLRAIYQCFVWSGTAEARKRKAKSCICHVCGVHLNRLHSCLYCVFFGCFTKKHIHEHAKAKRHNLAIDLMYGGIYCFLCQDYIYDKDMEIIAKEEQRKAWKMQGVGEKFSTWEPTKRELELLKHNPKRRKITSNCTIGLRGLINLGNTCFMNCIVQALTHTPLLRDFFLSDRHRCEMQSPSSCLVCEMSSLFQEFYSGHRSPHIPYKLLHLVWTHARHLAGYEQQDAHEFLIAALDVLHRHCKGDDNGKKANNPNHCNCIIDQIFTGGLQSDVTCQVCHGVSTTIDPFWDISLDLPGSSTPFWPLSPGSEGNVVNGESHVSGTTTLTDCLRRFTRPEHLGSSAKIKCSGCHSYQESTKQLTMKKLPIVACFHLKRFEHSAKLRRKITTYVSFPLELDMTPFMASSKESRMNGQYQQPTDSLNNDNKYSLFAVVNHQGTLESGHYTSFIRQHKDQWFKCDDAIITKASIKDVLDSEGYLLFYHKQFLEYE
Summed up: as §1

Another experiment deals with USP24 (UniProt Q9UPU5). Summed up:
as §1

A further experiment has as its target T3, USP25 (UniProt Q9UHP3).
T3 sequence (whole entry): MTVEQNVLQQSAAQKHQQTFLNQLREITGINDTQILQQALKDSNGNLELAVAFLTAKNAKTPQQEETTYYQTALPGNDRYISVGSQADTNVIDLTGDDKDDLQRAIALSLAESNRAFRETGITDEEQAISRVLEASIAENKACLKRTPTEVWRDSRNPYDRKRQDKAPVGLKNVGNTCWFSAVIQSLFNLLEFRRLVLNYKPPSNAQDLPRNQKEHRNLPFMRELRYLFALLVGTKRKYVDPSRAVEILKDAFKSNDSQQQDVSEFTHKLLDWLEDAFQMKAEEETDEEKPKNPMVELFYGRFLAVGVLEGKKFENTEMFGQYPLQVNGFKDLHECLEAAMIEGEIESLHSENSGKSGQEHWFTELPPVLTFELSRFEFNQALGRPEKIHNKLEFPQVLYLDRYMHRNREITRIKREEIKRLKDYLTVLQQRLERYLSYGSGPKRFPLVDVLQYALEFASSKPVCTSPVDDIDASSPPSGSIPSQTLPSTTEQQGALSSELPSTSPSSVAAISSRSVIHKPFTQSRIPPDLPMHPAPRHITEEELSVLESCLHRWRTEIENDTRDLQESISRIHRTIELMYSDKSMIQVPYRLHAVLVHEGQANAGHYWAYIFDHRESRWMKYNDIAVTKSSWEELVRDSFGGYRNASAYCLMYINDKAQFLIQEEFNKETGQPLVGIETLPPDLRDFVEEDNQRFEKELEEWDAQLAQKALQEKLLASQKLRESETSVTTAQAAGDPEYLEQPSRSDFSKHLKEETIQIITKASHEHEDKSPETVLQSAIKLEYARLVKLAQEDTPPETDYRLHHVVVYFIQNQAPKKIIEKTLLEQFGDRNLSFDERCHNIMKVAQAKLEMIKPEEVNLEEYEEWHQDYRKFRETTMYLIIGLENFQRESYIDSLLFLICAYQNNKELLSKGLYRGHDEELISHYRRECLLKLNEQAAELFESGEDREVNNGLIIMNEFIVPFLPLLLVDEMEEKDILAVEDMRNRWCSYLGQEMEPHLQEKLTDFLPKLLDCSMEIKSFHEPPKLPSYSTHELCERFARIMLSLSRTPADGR
Summed up: as §1

The next experiment concerns the target T4, USP28 (UniProt Q96RU2).
T4 sequence (whole entry): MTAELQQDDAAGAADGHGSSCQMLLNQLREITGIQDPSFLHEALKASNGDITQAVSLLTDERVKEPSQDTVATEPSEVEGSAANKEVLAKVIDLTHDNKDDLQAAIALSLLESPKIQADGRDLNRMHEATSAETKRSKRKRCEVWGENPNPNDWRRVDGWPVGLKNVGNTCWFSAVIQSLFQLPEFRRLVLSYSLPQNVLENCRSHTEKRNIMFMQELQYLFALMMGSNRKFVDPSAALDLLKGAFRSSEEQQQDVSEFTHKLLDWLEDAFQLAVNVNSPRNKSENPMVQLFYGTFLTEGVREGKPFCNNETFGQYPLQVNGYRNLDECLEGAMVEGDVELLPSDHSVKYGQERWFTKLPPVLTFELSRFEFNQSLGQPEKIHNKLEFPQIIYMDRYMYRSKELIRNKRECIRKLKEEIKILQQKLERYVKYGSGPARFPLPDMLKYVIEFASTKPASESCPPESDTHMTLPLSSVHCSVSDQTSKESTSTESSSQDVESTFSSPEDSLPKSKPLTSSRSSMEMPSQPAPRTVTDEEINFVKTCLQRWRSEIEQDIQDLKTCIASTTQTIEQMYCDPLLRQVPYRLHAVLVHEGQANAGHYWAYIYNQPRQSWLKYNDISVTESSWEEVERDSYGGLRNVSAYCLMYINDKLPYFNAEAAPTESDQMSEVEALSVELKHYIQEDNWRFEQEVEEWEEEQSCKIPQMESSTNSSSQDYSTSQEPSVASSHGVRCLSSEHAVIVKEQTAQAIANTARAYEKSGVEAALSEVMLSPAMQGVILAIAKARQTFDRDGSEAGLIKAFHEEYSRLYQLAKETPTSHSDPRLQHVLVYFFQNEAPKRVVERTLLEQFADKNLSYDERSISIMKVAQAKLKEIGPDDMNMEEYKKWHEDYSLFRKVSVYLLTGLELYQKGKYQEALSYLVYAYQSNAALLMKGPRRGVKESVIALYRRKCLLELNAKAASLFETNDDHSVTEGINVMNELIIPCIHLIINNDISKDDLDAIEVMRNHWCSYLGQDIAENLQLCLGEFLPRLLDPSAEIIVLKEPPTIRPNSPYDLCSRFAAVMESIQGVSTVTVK
The procedure, abridged: as §1

A number with no mark means an inactive call.

Chain of USP24 (Q9UPU5 whole entry): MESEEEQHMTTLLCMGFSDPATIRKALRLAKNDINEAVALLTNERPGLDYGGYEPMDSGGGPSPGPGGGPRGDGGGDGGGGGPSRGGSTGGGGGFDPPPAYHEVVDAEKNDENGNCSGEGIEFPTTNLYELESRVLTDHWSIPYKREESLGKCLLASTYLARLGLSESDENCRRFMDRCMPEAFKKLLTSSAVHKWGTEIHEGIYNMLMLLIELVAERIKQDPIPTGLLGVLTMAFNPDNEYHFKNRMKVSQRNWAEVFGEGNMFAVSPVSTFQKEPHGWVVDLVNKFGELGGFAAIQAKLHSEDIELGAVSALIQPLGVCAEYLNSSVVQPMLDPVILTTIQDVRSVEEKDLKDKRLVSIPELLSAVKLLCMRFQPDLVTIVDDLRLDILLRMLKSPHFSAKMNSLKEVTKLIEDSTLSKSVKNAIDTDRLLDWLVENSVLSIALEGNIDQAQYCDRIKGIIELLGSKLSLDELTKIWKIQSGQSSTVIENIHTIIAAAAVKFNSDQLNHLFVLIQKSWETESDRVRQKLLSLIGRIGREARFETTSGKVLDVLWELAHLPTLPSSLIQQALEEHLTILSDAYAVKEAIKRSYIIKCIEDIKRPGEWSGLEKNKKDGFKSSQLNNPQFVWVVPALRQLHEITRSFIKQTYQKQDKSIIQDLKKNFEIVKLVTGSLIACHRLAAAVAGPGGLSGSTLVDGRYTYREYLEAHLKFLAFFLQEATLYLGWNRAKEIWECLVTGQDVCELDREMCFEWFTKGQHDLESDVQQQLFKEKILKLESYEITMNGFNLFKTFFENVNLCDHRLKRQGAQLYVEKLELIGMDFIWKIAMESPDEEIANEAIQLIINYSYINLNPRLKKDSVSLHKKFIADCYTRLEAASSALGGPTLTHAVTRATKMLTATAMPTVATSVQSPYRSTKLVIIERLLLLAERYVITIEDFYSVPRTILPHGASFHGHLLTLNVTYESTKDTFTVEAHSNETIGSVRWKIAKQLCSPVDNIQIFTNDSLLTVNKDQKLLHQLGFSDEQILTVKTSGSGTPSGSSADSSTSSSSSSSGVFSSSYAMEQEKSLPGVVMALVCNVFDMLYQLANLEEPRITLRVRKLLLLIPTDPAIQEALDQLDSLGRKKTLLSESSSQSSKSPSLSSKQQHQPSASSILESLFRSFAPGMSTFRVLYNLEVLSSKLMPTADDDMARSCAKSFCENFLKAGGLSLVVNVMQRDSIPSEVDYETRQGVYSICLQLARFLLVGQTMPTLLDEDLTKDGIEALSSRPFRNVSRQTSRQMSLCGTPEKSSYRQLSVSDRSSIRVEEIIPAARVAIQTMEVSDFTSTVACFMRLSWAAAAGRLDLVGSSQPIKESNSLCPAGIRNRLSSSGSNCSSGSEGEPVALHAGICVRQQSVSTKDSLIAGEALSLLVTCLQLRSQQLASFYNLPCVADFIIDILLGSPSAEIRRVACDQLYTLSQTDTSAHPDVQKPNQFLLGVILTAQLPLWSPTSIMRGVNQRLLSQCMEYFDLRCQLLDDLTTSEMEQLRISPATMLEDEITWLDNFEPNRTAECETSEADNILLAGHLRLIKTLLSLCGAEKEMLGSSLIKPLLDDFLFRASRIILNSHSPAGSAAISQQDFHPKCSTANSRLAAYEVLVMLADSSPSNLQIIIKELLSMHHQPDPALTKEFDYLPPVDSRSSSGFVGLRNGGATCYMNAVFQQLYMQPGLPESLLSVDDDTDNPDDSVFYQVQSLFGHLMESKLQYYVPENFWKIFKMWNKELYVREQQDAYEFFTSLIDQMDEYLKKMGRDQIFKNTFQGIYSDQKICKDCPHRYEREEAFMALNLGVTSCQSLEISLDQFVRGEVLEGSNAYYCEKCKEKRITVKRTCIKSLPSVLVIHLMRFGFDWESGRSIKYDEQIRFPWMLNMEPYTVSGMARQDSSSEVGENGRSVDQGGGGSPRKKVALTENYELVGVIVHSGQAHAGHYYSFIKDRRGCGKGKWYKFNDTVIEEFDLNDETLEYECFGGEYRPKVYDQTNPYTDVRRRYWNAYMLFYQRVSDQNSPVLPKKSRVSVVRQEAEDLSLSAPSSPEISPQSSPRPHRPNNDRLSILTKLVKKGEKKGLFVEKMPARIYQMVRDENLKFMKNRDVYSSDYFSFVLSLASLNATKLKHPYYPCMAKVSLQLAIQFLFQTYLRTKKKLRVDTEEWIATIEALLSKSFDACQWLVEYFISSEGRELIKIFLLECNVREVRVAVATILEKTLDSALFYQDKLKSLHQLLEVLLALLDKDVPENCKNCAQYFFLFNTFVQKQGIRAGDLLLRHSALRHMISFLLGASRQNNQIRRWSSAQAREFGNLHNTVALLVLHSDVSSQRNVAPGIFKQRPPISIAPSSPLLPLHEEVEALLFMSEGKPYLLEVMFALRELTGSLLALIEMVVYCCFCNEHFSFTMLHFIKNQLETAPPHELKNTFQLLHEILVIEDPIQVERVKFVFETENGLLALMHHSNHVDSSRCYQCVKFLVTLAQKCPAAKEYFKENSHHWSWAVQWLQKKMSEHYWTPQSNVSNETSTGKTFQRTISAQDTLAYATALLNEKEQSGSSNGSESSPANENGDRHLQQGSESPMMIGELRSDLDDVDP

For `O=C(CCl)N1CCc2sccc2C1`, the “log2 ratio of Biotin-Ahx-Ub-VS probe labelling” value was -1.19 (active) with USP19; -0.23 in the experiment with USP22; -1.31 (active) in the experiment with USP24; -1.13 (active) with USP25; -0.791 with USP28.
